# Results from the supplement of paper PMC6555819.
# Legend:
# Experiment in all cases: PBM binding z-score (relative to random genomic background probes); higher = stronger binding; sequences stand for … in GC…GCGATTGACAGCGTAGAATGAAGG
# [1] = test system: FXR:RXRa (NR concentration 270 nM, RXRa partner concentration 90 nM)
# In short: (§1)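 The probes on custom Agilent 4×180K protein-binding microarrays were double-stranded, with 34-nt variable regions bearing direct-repeat seeds, single-nucleotide variants, half-site ablations and random human genomic background sequences. Incubation lasted 1 h with ligand-free nuclear receptor dimers in PBS pH 7.4, 2% milk, 0.02% Triton X-100, 1 mM DTT, 0.2 mg/mL BSA and 0.4 mg/ml salmon testes DNA. Antibodies against each partner (one per run) detected bound dimers, and fluorescence scans were regression-normalized. Binding z-scores take the random background probes as reference.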
# [2] = test system: LXRa:RXRa (NR concentration 270 nM, RXRa partner concentration 90 nM)
# In short: as §1
# [3] = test system: LXRa homodimer (NR concentration 270 nM)
# In short: as §1
# [4] = test system: LXRb:RXRa (NR concentration 270 nM, RXRa partner concentration 90 nM)
# In short: as §1
# [5] = test system: LXRb homodimer (NR concentration 270 nM)
# In short: as §1
# [6] = test system: PPARa:RXRa (NR concentration 270 nM, RXRa partner concentration 90 nM)
# In short: as §1
# [7] = test system: PPARg:RXRa (NR concentration 180 nM, RXRa partner concentration 90 nM)
# In short: as §1
# [8] = test system: PPARg:RXRa 270nM:90nM, anti-RXR (NR concentration 270 nM, RXRa partner concentration 90 nM)
# In short: as §1
# [9] = test system: PPARg:RXRa 30nM:10nM, anti-RXR (NR concentration 30 nM, RXRa partner concentration 10 nM)
# In short: as §1
# [10] = test system: PPARg:RXRa 90nM:30nM, anti-RXR (NR concentration 90 nM, RXRa partner concentration 30 nM)
# In short: as §1
# [11] = test system: PPARg:RXRa DBDmut IVT, anti-RXR (DBD mutation: RXRa K156A/R161A, NR concentration 270 nM, RXRa partner concentration 90 nM)
# In short: as §1
# [12] = test system: PPARg:RXRa IVT, anti-PPARg (NR concentration 270 nM, RXRa partner concentration 90 nM)
# In short: as §1
# [13] = test system: PPARg DBDmut:RXRa IVT, anti-PPARg (DBD mutation: PPARg1 K132A/R137A, NR concentration 270 nM, RXRa partner concentration 90 nM)
# In short: as §1
# [14] = test system: PPARg DBDmut IVT, anti-PPARg (DBD mutation: PPARg1 K132A/R137A, NR concentration 270 nM)
# In short: as §1
# [15] = test system: PPARg homodimer (NR concentration 180 nM)
# In short: as §1
# [16] = test system: PXR:RXRa (NR concentration 270 nM, RXRa partner concentration 90 nM)
# In short: as §1
# [17] = test system: PXR homodimer (NR concentration 270 nM)
# In short: as §1
# [18] = test system: RARa:RXR (NR concentration 270 nM, RXRa partner concentration 90 nM)
# In short: as §1
# [19] = test system: RARa homodimer (NR concentration 270 nM)
# In short: as §1
# [20] = test system: RARb:RXRa (NR concentration 270 nM, RXRa partner concentration 90 nM)
# In short: as §1
Sequence,PBM binding z-score [1],PBM binding z-score [2],PBM binding z-score [3],PBM binding z-score [4],PBM binding z-score [5],PBM binding z-score [6],PBM binding z-score [7],PBM binding z-score [8],PBM binding z-score [9],PBM binding z-score [10],PBM binding z-score [11],PBM binding z-score [12],PBM binding z-score [13],PBM binding z-score [14],PBM binding z-score [15],PBM binding z-score [16],PBM binding z-score [17],PBM binding z-score [18],PBM binding z-score [19],PBM binding z-score [20]
TCTATTAGTTGATTAGGGCAAGCGAAACAGCGGA,0.582,0.347,0.126,0.37,0.284,0.756,-0.0527,2.03,3.67,2.81,1.88,1.33,0.35,0.93,0.455,0.314,0.381,0.428,1.01,0.893
TAGCCTAGGTCAAGGGCCAGTATACCACGCGAAC,4.16,3.02,0.0881,2.2,-0.716,3.87,4.52,4.61,1.8,3.59,1.71,3.19,-0.167,-0.743,1.63,1.28,-0.234,2.31,-0.242,3.96
TCTCGGAGGACACGAAGGTCAGACCTTTCCAGAG,1.6,1.26,0.373,1.41,-0.66,2.19,0.782,1.53,2.38,2.04,1.65,0.996,-0.713,-0.138,1.39,2.12,0.898,2.4,0.387,3.59
CCGCGGAGGACAGAAGGTCAGAGCTGTCCGCTTT,1.22,1.49,-0.1,0.955,-1.05,1.77,-0.261,0.596,-0.857,0.289,-0.00504,0.1,-1.81,-2.04,0.973,1.42,-0.53,2.3,-0.744,3.25
TCACACAGGTGAAGGTAACTCAGGTACGCAGTCG,0.851,2.02,-0.228,1,-0.466,1.32,1.14,1.81,2.94,2.66,2.55,1.69,0.51,-0.435,-0.0155,0.559,-0.0288,0.898,0.414,1.15
GCTATTAGTTGAAAGGGCAACCAAATGATTCTCG,0.334,0.735,0.214,0.946,-0.0517,2.45,2.73,4.6,2.34,4.39,0.461,1.15,0.444,0.602,0.903,0.803,0.104,1.48,0.766,2.13
CCGACTGGGGCATAAGGTCACCATAAGCCAGCCC,3.25,3.18,0.732,2.78,-0.819,4.02,4.56,4.89,2.53,4.9,2.94,4.43,0.997,0.485,6.12,3.81,0.594,5.16,2.35,3.84
CAAACTAGGTCACAGACGTCAAAGTCCGTGCGTA,4.25,3.06,0.272,2.08,0.253,5.37,8.86,7.39,5.35,7.4,8.58,8.8,3,2.09,2.24,1.72,0.0509,2.65,0.354,4.08
ATATGTAGGTTAGCTGGGCTCATTCAGACTAGGC,-0.0917,-0.146,-0.339,-0.294,-0.171,1.98,2.71,2.34,0.752,1.5,6.55,5.57,1.42,1.63,0.611,-0.0149,-0.367,0.11,0.493,0.456
CGTCAAAGTGCAAGGTAACGTAACAGAAAGCAGC,0.00612,0.219,-0.312,0.159,-0.589,0.731,0.773,0.593,-0.0711,0.326,0.0283,0.682,-0.0131,-0.0811,0.153,0.149,-0.225,0.344,-0.0833,2.05
ATCGAAAGGTTGACGAGGTGAGTATACACCGTTT,1.11,0.773,-0.233,0.764,-0.00698,1.79,0.968,0.974,0.581,0.771,0.0825,1.03,0.76,1.04,0.684,0.914,0.374,1.25,0.63,1.79
TAGCCTTGGTCATGCGGGCCAGTATAGTGTCGGC,-0.908,-1.14,-0.986,-1.09,-0.961,-0.707,-0.423,-0.768,-0.886,-0.995,-0.432,0.0959,-0.481,-0.0984,-1.18,-0.758,-1.18,-0.757,-1.23,0.534
AGTCAAAGTTCATCTAGGTAATGTAAGATATGCT,6.48,6.26,5.38,4.07,1.98,4.95,6.59,6.48,3.67,5.42,1.01,3.31,1.3,1.47,2.6,5.28,6.34,3.72,1.8,4.94
